Assay outcomes as filed in PubChem.
Only some compounds are listed: those with a hit (about 22% of all), similar ones and a draw of the others.
Measles CPE: protection of cells from measles virus; Measles virus-infected cells, CPE protection, absorbance; protection (pct of control), % at 4 µM; actives 1.5% (n = 140,000); in the data active = protection mostly above about 24%, no sharp cut-off; inactive = mostly below about 26%
CYP2C9 inhib: human CYP2C9 inhibition | P11712 | CYP2C9 Supersomes, luciferin-H conversion, luminescence | inhibition, % at 5 µM | actives 20% (n = 96,000);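 active = blocking of liver enzyme CYP2C9 beyond about 50% at 5 µM, limit read from the data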
CYP2C9 activ: CYP2C9 (human) activation; P11712; recombinant CYP2C9, luciferin-H conversion, luminescence; active compounds read high; factor 1 = untreated enzyme, 0 = blocked; activation factor at 5 µM; actives 1.4% (n = 96,000);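 active = activation factor of 2 or more for CYP2C9 at a 5 µM dose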;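 note: 0 = sulfaphenazole-blocked wells and 1 = vehicle-only wells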
CYP2C19 inhib: human CYP2C19 inhibition | CYP2C19 Supersomes, luciferin-H EGE luminescence, 30 min | inhibition, % at 5 µM | actives 21% (n = 96,000) | AID 778;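 active = CYP2C19 inhibition above a set limit at 5 µM in the primary screen, cut at about 50% in these data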;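 note: plate controls were negative control wells for no effect and 2.5 mM tranylcypromine positive control for full effect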
Target sequence (P33261 whole entry, looked up): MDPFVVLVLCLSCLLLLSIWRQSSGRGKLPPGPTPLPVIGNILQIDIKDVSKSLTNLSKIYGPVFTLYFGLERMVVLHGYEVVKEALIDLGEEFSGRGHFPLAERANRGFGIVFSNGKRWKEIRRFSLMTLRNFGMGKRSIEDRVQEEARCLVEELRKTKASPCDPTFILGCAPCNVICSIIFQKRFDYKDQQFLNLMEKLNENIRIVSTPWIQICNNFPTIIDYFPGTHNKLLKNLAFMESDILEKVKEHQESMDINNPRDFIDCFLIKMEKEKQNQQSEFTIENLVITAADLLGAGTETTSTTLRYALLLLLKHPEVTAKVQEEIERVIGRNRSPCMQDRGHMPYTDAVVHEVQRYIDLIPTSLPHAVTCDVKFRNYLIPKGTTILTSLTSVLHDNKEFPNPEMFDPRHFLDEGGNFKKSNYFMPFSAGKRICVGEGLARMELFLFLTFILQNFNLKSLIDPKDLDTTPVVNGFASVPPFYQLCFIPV
CYP2C19 activ: activators of human cytochrome P450 2C19; P33261; recombinant CYP2C19, luciferin-H EGE luminescence; active compounds read high; 0 = fully inhibited enzyme, 1 = untreated enzyme; activation factor at 5 µM; 96,000 tested, under 10 active; AID 1025;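 active = activation factor of at least 2 at 5 µM in the primary screen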;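 note: 0 = wells with 2.5 mM tranylcypromine and 1 = vehicle-only wells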
* = called active by the depositor.

For O=C(Nc1nnc(Cc2ccccc2)s1)c1ccco1 the results were Measles CPE 18, CYP2C9 inhib 27, CYP2C9 activ 0.7, CYP2C19 inhib 2 and CYP2C19 activ 1.
`CC1CCCN(C(=S)NCCc2ccccc2)C1` (stereo not drawn) gave Measles CPE 8, CYP2C9 inhib 19, CYP2C9 activ 0.8, CYP2C19 inhib 42 and CYP2C19 activ 0.6.
O=C(c1cccs1)N(Cc1ccco1)c1nc(-c2ccc(F)cc2)cs1 was read as Measles CPE 19.
For CCn1c(SCC(=O)c2cc(OC)ccc2OC)nnc1C(C)C the results were Measles CPE 16, CYP2C9 inhib 41, CYP2C9 activ 0.6, CYP2C19 inhib 99* and CYP2C19 activ 0.
For O=C(CN1CCN(Cc2cccc(Cl)c2)C1=O)NCc1ccccn1 the results were Measles CPE 34*, CYP2C9 inhib -12, CYP2C9 activ 1.1, CYP2C19 inhib -20 and CYP2C19 activ 1.2.
For COc1ccc(C)cc1NC(=O)c1ccc2c(c1)OCO2 the results were Measles CPE 17, CYP2C9 inhib -76, CYP2C9 activ 1.8, CYP2C19 inhib 86* and CYP2C19 activ 0.1.
For Cc1cc(C)cc(C(=O)NCC(=O)OCC(=O)c2cc(C)n(CC(F)(F)F)c2C)c1 the results were Measles CPE 17.
CCOC(=O)c1cnc2ccc(C(=O)OC)cc2c1NCc1ccco1 was read as Measles CPE 2, CYP2C9 inhib 22, CYP2C9 activ 0.8, CYP2C19 inhib 10 and CYP2C19 activ 0.9.
Cc1cccc(-c2nnc(SCc3nc4ccccc4[nH]3)n2Cc2ccco2)c1 was read as Measles CPE 21, CYP2C9 inhib 70*, CYP2C9 activ 0.3, CYP2C19 inhib 54* and CYP2C19 activ 0.5.
Cc1ccc(S(=O)(=O)Nc2ccccc2F)cc1C(=O)NCCCN1CCCC1=O was read as Measles CPE 5, CYP2C9 inhib 4, CYP2C9 activ 1, CYP2C19 inhib -7 and CYP2C19 activ 1.1.
C/C(=N\NC(=S)NC1CCCCC1)c1ccccc1 was read as Measles CPE 2.
`CC1=CCC2C(=O)N(C(C)c3ccccc3)C(=O)C2C1` (stereo not drawn) gave Measles CPE 11, CYP2C9 inhib 11, CYP2C9 activ 0.9, CYP2C19 inhib 94* and CYP2C19 activ 0.1.
CCCC(=O)OC1CC(C)N(C(=O)c2ccccc2)c2ccc(C)cc21 (stereo not drawn) was read as Measles CPE 21.
O=C(c1ccco1)N1CCN(C(=O)c2cc(-c3ccccc3)nc3ccccc23)CC1 was read as Measles CPE 4, CYP2C9 inhib 14, CYP2C9 activ 0.9, CYP2C19 inhib -8 and CYP2C19 activ 1.1.
COc1ccc(C(=O)Nc2cccc(C(=O)N3CCN(C)CC3)c2)cc1 was read as Measles CPE 24, CYP2C9 inhib 16, CYP2C9 activ 0.8, CYP2C19 inhib 15 and CYP2C19 activ 0.9.
Screening O=c1c2cnn(-c3ccc(F)cc3)c2ncn1Cc1ccccn1 returned Measles CPE 10, CYP2C9 inhib 33, CYP2C9 activ 0.7, CYP2C19 inhib 56* and CYP2C19 activ 0.4.
For CC(C)C(NS(=O)(=O)c1cccs1)C(=O)N1CCc2ccccc2C1 (stereo not drawn) the results were Measles CPE 3, CYP2C9 inhib 43, CYP2C9 activ 0.6, CYP2C19 inhib 79* and CYP2C19 activ 0.2.
`N#CCC(CNc1ncc(C(F)(F)F)cc1Cl)OC(=O)c1cccc([N+](=O)[O-])c1` (stereo not drawn) gave Measles CPE 8, CYP2C9 inhib 68*, CYP2C9 activ 0.3, CYP2C19 inhib 96* and CYP2C19 activ 0.
Screening C=CCNc1oc(-c2cccs2)nc1C#N returned Measles CPE 4, CYP2C9 inhib -46, CYP2C9 activ 1.5, CYP2C19 inhib 72* and CYP2C19 activ 0.3.
For Cc1cccc(-n2cccc2)c1C#N the results were Measles CPE 10, CYP2C9 inhib -3, CYP2C9 activ 1, CYP2C19 inhib 15 and CYP2C19 activ 0.9.
Cc1cc(C(=O)N2CCN(c3ccccc3)CC2)c(C)o1 was read as Measles CPE 5, CYP2C9 inhib -5, CYP2C9 activ 1, CYP2C19 inhib 38 and CYP2C19 activ 0.6.
COc1ccc(S(=O)(=O)N2CC(C)N(S(=O)(=O)c3ccc(OC)cc3)CC2C)cc1 (stereo not drawn) was read as CYP2C9 inhib 0, CYP2C9 activ 1, CYP2C19 inhib 30 and CYP2C19 activ 0.7.
For O=C(C1COc2ccccc2O1)N1CCN(c2ccc(F)cc2)CC1 (stereo not drawn) the results were Measles CPE 6, CYP2C9 inhib 75*, CYP2C9 activ 0.3, CYP2C19 inhib 86* and CYP2C19 activ 0.1.
Cc1ccc(CCNC(=O)C2CCCN(S(=O)(=O)c3cnc[nH]3)C2)cc1 (stereo not drawn) was read as Measles CPE 20, CYP2C9 inhib 78*, CYP2C9 activ 0.2, CYP2C19 inhib 87* and CYP2C19 activ 0.1.
`O=C(COc1ccc2c(c1)OCO2)NC12CC3CC(CC(C3)C1)C2` gave Measles CPE 32, CYP2C9 inhib 75*, CYP2C9 activ 0.3, CYP2C19 inhib 94* and CYP2C19 activ 0.1.
CCOc1ncccc1C(=O)Nc1cccc(C(=O)Nc2cccc(S(=O)(=O)CCO)c2)c1 was read as Measles CPE 3, CYP2C9 inhib 48, CYP2C9 activ 0.5, CYP2C19 inhib 20 and CYP2C19 activ 0.8.
For CCCc1[nH][nH]c(=O)c1C(c1ccc(Br)cc1)C(C#N)C#N (stereo not drawn) the results were Measles CPE 14, CYP2C9 inhib 61*, CYP2C9 activ 0.4, CYP2C19 inhib 43 and CYP2C19 activ 0.6.
NCC[C@H](O)C(=O)N[C@@H]1C[C@H](N)[C@@H](O[C@H]2O[C@H](CN)[C@@H](O)[C@H](O)[C@H]2O)[C@H](O)[C@H]1O[C@H]1O[C@H](CO)[C@@H](O)[C@H](N)[C@H]1O was read as Measles CPE 2.
Screening O=C(N1CCN(c2cccc(Cl)c2)CC1)C1(S(=O)(=O)c2ccc(Cl)cc2)CC1 returned Measles CPE 4, CYP2C9 inhib 22, CYP2C9 activ 0.8, CYP2C19 inhib 57* and CYP2C19 activ 0.4.
O=C(NC(=S)NC1CCCCCC1)c1cncc(Br)c1 was read as Measles CPE 23.
Screening Cc1ccc(C)c(OCCCCn2cnc3ccccc3c2=O)c1 returned Measles CPE 2, CYP2C9 inhib -4, CYP2C9 activ 1, CYP2C19 inhib 31 and CYP2C19 activ 0.7.
`CCCNC(=O)NC(=O)CSc1ncc(C(F)(F)F)cc1Cl` gave Measles CPE 7, CYP2C9 inhib -6, CYP2C9 activ 1.1, CYP2C19 inhib 70* and CYP2C19 activ 0.3.
COc1ccc(C(=O)NCCC2=CCCCC2)cc1 was read as Measles CPE 5.
